Source: PubChem
This excerpt belongs to a sample that is enriched for hits.
S1P2 ag – agonists of human S1P2 receptor | 0.46% of 97,000 active | activation, % at 4.5 µM | O95136 | S1P2-expressing cell line, agonist reporter read-out; in the data active = activation above about 16%;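 note: 0% = vehicle low control and 100% = maximal reference agonist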
Target sequence (O95136 whole entry, looked up): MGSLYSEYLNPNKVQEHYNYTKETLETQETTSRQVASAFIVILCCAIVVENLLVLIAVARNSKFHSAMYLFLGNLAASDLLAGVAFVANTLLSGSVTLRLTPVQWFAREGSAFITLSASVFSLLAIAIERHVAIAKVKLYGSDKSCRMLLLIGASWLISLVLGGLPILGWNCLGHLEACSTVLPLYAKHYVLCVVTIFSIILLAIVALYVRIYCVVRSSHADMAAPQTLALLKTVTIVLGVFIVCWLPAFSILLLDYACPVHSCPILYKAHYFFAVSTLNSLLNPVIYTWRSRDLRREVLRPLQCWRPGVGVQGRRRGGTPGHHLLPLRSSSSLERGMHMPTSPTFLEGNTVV
S1P2 antag – antagonists of human S1P2 receptor; cell-based S1P2 antagonist assay, inhibition at 5 uM; inhibition, % at 5 µM; 0.21% of 97,000 active; AID 736; O95136; in the data active = inhibition above about 45%;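 note: CRE beta-lactamase reporter cells expressing human S1P2 stimulated with S1P; 0% = agonist at EC80 alone and 100% = agonist plus reference antagonist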
PostGolgi ctrl – growth of the yeast control strain, post-Golgi counter-screen; efflux-deficient yeast background strain, growth absorbance A615, 16 h; inhibition, % at 10 µM; 5% of 98,000 active
GALR2 ag – agonists of human galanin receptor 2 (GALR2) | 0.48% of 140,000 active | GALR2-expressing cells, agonist activation read-out | AID 803 | O43603 | activation, % (no concentration beside the values); in the data active = activation above about 5%, passing the limit was not always enough;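 note: 0% = vehicle buffer wells and 100% = reference agonist at full effect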
GALR2 blocker – GALR2 (human) receptor antagonism; inhibition, % at 4 µM; GALR2-expressing cells, antagonist mode; 0.39% of 140,000 active; O43603; in the data active = inhibition above about 27%;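 note: cells stimulated with galanin 1-16 at roughly its EC80; 0% = agonist challenge control and 100% = basal control without agonist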
PostGolgi yeast – growth inhibition of a yeast mutant, post-Golgi transport screen; post-Golgi transport phenotypic cell assay; inhibition, % at 10 µM; 0.9% of 98,000 active; AID 739;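 note: yeast cells grown in 1536-well plates; yeast grown about 18 h at 30C before absorbance read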
An asterisk follows results filed as active; . = no result shown. Cut-off read from the data, not from the text of the source, unless noted: active = inhibition above about 30%; inactive = the rest.

SMILES	S1P2 ag	S1P2 antag	PostGolgi ctrl	GALR2 ag	GALR2 blocker	PostGolgi yeast
COc1ccc(N=C2C(=O)N3c4c(cccc42)C(C)=CC3(C)C)cc1	.	.	.	-1	10	.
CCc1cc2c(=O)c(-c3nc4ccccc4[nH]3)coc2cc1OC(=O)N1CCOCC1	-4	18	3	0	-1	31*
CC1CCCCN1Cc1ccc(-c2nn[nH]n2)cc1 (configuration not stated)	-2	8	45*	-1	-4	1
O=C(Nc1nc2ccc(Cl)cc2s1)[C@@H]1CCCN1C(=O)c1cccs1	.	.	.	-1	8	.
Oc1ccccc1-c1nc(N2CCCC2)c2ccccc2n1	-7	-35	22	-2	-10	0
Cc1nc([N+](=O)[O-])nn1C12CC3CC(CC(Cl)(C3)C1)C2	.	.	.	-2	-8	.
Cn1c(CNC(=O)c2cccs2)nnc1SCC(=O)Nc1ccccc1	.	.	.	1	7	.
Cc1cccc(NS(=O)(=O)c2cc(C(=O)N3CCN(C)CC3)ccc2C)c1	-5	10	32*	-2	-3	-4
O=C(CSc1nc2ccccc2c(=O)n1C1CC1)NCc1ccccc1	-5	-11	36*	-1	8	2
COc1ccc(S(=O)(=O)NCc2cccs2)cc1	-1	6	2	0	-1	1
O=C(c1cc(-c2ccc(Cl)cc2)n(-c2ccc(Cl)c(Cl)c2)n1)N1CCOCC1	-3	-3	40*	0	-5	-9
OC(CNCc1ccco1)Cn1c2ccc(Br)cc2c2cc(Br)ccc21 (configuration not stated)	-3	15	99*	-2	-5	106*
O=C(OCc1cc2ccccc2[nH]c1=O)C1CCCCC1	-4	-2	13	-1	-9	30*
CC1=C(C(=O)OC(C)(C)C)C(c2cccs2)NC(=O)N1 (configuration not stated)	.	.	.	-1	2	.
COc1ccc(-c2cc(C(F)(F)F)nc(NC3CCCC3)n2)cc1OC	2	-12	34*	0	-10	0
CCc1cc(-c2n[nH]c(=S)n2Cc2ccccc2)cs1	-2	4	20	-1	4	13
CCOC(=O)c1ccc(NC(=O)COc2ccc(S(=O)(=O)NC(C)CC)cc2)cc1 (configuration not stated)	-5	-23	-3	-1	11	-23
CC1CCCCN1C(=S)NCCc1ccccc1 (configuration not stated)	0	-2	6	-1	0	-1
COc1ccc(S(=O)(=O)N2CCN(c3c(C)cccc3C)CC2)cc1OC	-7	-23	31*	-2	17	11
CCOC(=O)Cc1nc2ccccc2[nH]1	-5	-11	-3	5.4*	5	-4
CC1CCc2sc3nc(NCc4ccco4)n4ncnc4c3c2C1 (configuration not stated)	-2	-2	63*	0	-5	-12
COc1ccc(OCc2nc(N)nc(Nc3ccc(C)cc3)n2)cc1	-1	13	53*	1	5	2
COc1ccc(Br)cc1/C=N/NC(=O)c1nc(-c2ccccc2)n2c1CCCCC2	-7	0	36*	-3	10	20
O=C(NCCC1=CCCCC1)C1CCN(C(=O)c2ccc(Br)cc2)CC1	.	.	.	0	-3	.
Cc1ccc(C2CC(c3ccccc3Cl)n3nc(N)nc3N2)cc1 (configuration not stated)	-6	5	40*	-2	-9	1
SMILES	S1P2 ag	S1P2 antag	PostGolgi ctrl	GALR2 ag	GALR2 blocker	PostGolgi yeast
CC12CCC(c3c(C(=O)Nc4nccs4)nn(-c4ccccc4)c31)C2(C)C (configuration not stated)	-6	-6	1	-2	12	39*
Clc1ccc(Br)cc1-c1nc(-c2ccncc2)no1	-13	9	3	-1	-6	5
COc1ccc(NC(C)=O)cc1CNC(=O)COc1c(C)c(C)cc(C)c1C	.	.	.	0	5	.
O=C1c2ccccc2-c2onc3ccc(NCc4ccco4)c1c23	.	.	34*	-1	18	-5
COc1cc2c(cc1OC)C(=S)NC(C)(C)C2	-1	-31	4	-1	-1	1
Cc1ccc(CNC(=O)c2sccc2-n2cccc2)cc1	2	7	30*	-1	6	16
CCOc1ccc2c(c1)c(C(C)=O)c(C)n2-c1ccccc1	1	-2	41*	-1	3	-2
O=C(OCCN1C(=O)c2ccccc2C1=O)c1cc(S(=O)(=O)N2CCOCC2)ccc1F	18*	-28	9	-2	1	3
CCOC(=O)N(NC(=O)C(O)(CC(C)C)CC(C)C)c1ccccc1	.	.	.	-1	-3	.
O=C(N/N=C/c1ccccn1)c1cc(-c2ccc3ccccc3c2)n[nH]1	.	.	.	1	0	.
O=C(CCN1C(=O)c2ccccc2C1=O)N1CCCCCC1	-5	1	9	-2	-7	3
COc1ccc(-n2cc(-c3ccc(C)cc3)[n+]3c2SCC3)cc1	.	.	.	1	-9	.
COc1cccc(Oc2cncnc2-c2ccc(OC)cc2O)c1	-8	-4	56*	0	2	84*
Cc1ccc(C)c2c1cc(C)c1nnc(SCc3ccccn3)n12	-6	-14	90*	-3	7	36*
COCCCNC(=S)N1CCN(S(C)(=O)=O)CC1	.	.	.	-1	16	.
COc1ccc(OC)c(C2C(C(=O)Nc3nc4ccccc4s3)=C(C)NC3=C2C(=O)CCC3)c1 (configuration not stated)	24*	-20	17	14*	1	-1
COC(Cc1nnc(SC)n1-c1ccccc1)OC	-7	-9	0	2	-2	-24
Cn1ncc(C#N)c1NC(=O)c1cc(-c2ccccc2Cl)on1	-6	8	30*	0	4	-5
O=S(=O)(Nc1nc2ccccc2s1)c1ccc(Br)s1	-3	-6	33*	0	8	-1
COc1ccc(-c2cc(C3CC3)nc3sc(C#N)c(N)c23)cc1	-5	5	63*	2	4	6
O=C(O)CCCC(=O)Nc1cccc(-c2nc3ccccc3[nH]2)c1	-7	6	31*	-1	9	2
CCCn1c2ccccc2c2nc3ccccc3nc21	9	-43	40*	-2	16	8
NNc1nc2c(F)cc(F)cc2s1	.	.	.	0	-2	.
N#Cc1cc(NCC2CCCO2)c([N+](=O)[O-])cc1C#N (configuration not stated)	.	.	.	-1	9	.
Cc1ccc(C(c2nnnn2Cc2ccccc2)N2CCN(Cc3ccccc3)CC2)cc1 (configuration not stated)	-10	6	.	0	-19	.
CCOC(=O)CC(=O)CSc1nc(C)cc(C)c1C#N	-5	-3	-2	7.2*	5	-1
Cc1ccc(/C=N/NC(=O)c2cc(C3CC3)nc3ccccc23)o1	.	.	.	1	2	.
CCCCOc1ncnc2c1[nH]c1ccc(OC)cc12	1	-21	13	-2	8	1
